# Only some compounds are listed: those with a hit (about 2.9% of all), similar ones and a draw of the others.
# MEKK3 PB1 HTS – MEKK3-MEK5 PB1 interaction, increase or decrease; bead-based flow cytometry, Alexa488-MEK5 binding to MEKK3; actives lie on both sides; 0 = blocked by unlabeled MEK5, 100 = vehicle; binding response (% of control), % at 10 µM; 290,000 tested, 1.4% active;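 active means binding response more than 3 SD above or below the average of its plate-row segment, actives on both sides; inconclusive means wells at one plate position flagged as instrument error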;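 further: Alexa488 bead fluorescence after subtracting the streptavidin-only scavenger bead signal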
# Target sequence (Q99759 whole entry, looked up): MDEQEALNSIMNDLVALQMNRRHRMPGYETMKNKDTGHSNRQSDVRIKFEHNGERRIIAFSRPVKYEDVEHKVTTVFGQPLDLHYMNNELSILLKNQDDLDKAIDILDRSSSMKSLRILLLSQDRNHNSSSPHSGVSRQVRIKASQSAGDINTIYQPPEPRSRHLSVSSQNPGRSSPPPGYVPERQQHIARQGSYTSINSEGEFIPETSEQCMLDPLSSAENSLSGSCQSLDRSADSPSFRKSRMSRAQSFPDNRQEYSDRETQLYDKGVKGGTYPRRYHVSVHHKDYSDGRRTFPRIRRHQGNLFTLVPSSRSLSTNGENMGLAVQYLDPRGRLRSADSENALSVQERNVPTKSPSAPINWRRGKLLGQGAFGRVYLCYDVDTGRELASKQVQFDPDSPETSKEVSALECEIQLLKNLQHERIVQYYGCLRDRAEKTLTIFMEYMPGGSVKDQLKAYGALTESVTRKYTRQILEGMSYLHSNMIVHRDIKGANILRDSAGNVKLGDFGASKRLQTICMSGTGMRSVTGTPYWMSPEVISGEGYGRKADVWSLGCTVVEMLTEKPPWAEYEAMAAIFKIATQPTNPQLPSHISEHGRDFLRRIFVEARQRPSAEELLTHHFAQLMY
# MEKK2mut PB1 HTS – signal of MEK5 binding to mutant human MEKK2 PB1 domain. percent response, % at 10 µM. 290,000 tested, 0.35% active. bead flow cytometry, Alexa488-MEK5 binding to MEKK2 mutant; in the data active means percent response above about 24%, passing the limit was not always enough
# dFosB act – enhances mouse delta FosB homodimer DNA binding. purified delta FosB, TAMRA-CDK5 oligo fluorescence polarization; percent of positive-control signal above neutral wells. P13346. 340,000 tested, 0.99% active. activation, % at 25 µM;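 active means mean activation above about 17%, with every replicate also reaching it, limit read from the data, passing the limit was not always enough; inconclusive means only one of the two conditions met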
# MEKK2 WT-MEK5 – raises or lowers MEK5 binding to wildtype human MEKK2 PB1 domain; bead flow cytometry, Alexa488-MEK5 binding to MEKK2 WT; actives lie on both sides; Q9Y2U5; binding response (% of control), % at 10 µM; 290,000 tested, 1.1% active; in the data active means binding response below about 67% or above about 130%; inconclusive means no clear call, values can overlap the other calls; inactive means in between
# FID counter – displaces DNA intercalator in HCV helicase counter-screen | DNA fluorescent intercalator displacement, fluorescence | inhibition, % at 7.9 µM | 290,000 tested, 0.17% active | AID 1845; in the data active means inhibition above about 37%;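 further: 0% = vehicle and 100% = reference compound; higher means more ethidium bromide displaced from hairpin DNA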
# MEKK2wt confirm – raises or lowers MEK5 binding to wildtype human MEKK2, retest. shares compounds with MEKK3 PB1 HTS. bead flow cytometry, Alexa488-MEK5 binding to MEKK2 WT; actives lie on both sides. binding response (% of control), % at 10 µM. 5,900 tested, 2.4% active. AID 1892; in the data active means binding response below about 16% or above about 210%; inactive means in between
# MEKK2mut confirm – signal of MEK5 binding to mutant human MEKK2, retest. bead flow cytometry, Alexa488-MEK5 binding to MEKK2 mutant. 5,900 tested, 2% active. percent response, % at 10 µM. shares compounds with MEKK3 PB1 HTS; in the data active means percent response mostly above about 71%, no sharp cut-off; inactive means mostly below about 38%;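 further: higher means compound restores mutant binding toward wildtype level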
# MEKK3-MEK5 inh – MEKK3-MEK5 PB1 inhibition, single concentration confirmation | shares compounds with MEKK3 PB1 HTS | bead flow cytometry, Alexa488-MEK5 binding to MEKK3; active compounds read low | binding response (% of control), % at 10 µM | 5,900 tested, 1.8% active | AID 1894;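 active means binding response below 72% of control, or above a set upper limit, though filed actives all read lower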;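 further: 100% = DMSO only wells and 0% = binding blocked by excess unlabeled MEK5; lower values mean stronger disruption of MEK5 binding to MEKK3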
# * marks the source's active call; other numbers are inactive results; ? = inconclusive; . = no result shown; [ ] = dose if it differs, or a comment.
SMILES,MEKK3 PB1 HTS,MEKK2mut PB1 HTS,dFosB act,MEKK2 WT-MEK5,FID counter,MEKK2wt confirm,MEKK2mut confirm,MEKK3-MEK5 inh
Cc1nonc1C(=O)N/N=C/c1ccc(O)cc1O,119,1,-7,106,-7,.,.,.
CN(CCCC1CCCC1)C(=O)CC1C(=O)NCCN1Cc1ccc(F)cc1 (stereo unspecified),101,7,-4,112,-31,.,.,.
O=[N+]([O-])c1ccc2nc(-c3ccncc3)[nH]c2c1,96,2,1,97,-1,.,.,.
CCN1CCN(c2ccc(S(=O)(=O)N3CCCCC3)cc2NC(=O)COc2ccc(F)cc2Cl)CC1,102,21,15,139*,26,131,18,103
CCN1/C(=C/c2ccc3cc(C)cc(C)c3[n+]2CC)Sc2cc(C)ccc21,34*[inhibitor],13,-178,25*,-15,19,-37,54*
O=C(NCCn1cccn1)C1CCC(=O)N(CCc2ccccc2)C1 (stereo unspecified),96,5,9,99,-3,.,.,.
Cc1c(Cl)cccc1NC(=O)c1ccc(-n2ccnc2)nc1,49*[inhibitor],-14,-2,50*[inhibitor],-5,103,3,100
Cc1cccc(CN2CCN(CC(=O)NCCCN3CCCC3=O)C2=O)c1,81,-11,-6,86,-27,.,.,.
Cc1nc2ccc(NC(=O)c3cnc(Cl)c(Cl)c3)cc2s1,106,7,-6,107,-18,.,.,.
CCOc1ccccc1C(=O)N[C@H](C(=O)Nc1nc2c(s1)CCCC2)C(C)C,137*,1,-6,101,-17,97,-2,102
Nc1c(C(=O)NCc2ccccc2)c2nc3ccccc3nc2n1CCCN1CCOCC1,106,2,?,106,-1,.,.,.
COC(=O)c1c(NC(=S)NN2CCN(C)CC2)sc2c1CCC(C)C2 (stereo unspecified),112,26,4,163*,16,143,13,106
O=C(N/N=C/c1ccc(OCc2ccccc2)cc1)c1cc[n+](Cc2ccccc2)cc1,97,21,-6,153*,13,160,26,109
O=C(Nc1ccccc1)/C(=C\c1ccccc1)NC(=O)c1ccco1,97,-9,.,97,-9,.,.,.
Oc1ccc(N=Nc2cccc(Cl)c2)cc1C=Nc1ccc(N2CCOCC2)cc1,97,4,4,100,6,.,.,.
CN(C)c1ccc(/C=C(\C#N)c2ccccn2)cc1,99,-2,2,104,-2,.,.,.
COc1cc2nc(N(C)C)nc(N)c2cc1OC,102,6,-8,108,35,.,.,.
Cc1cc(-c2nn(-c3ccccc3F)cc2CN2CCC(O)CC2)c(C)s1,99,2,-6,108,10,.,.,.
Cc1csc(NC(=O)c2sc3nc(-c4cccs4)ccc3c2N)n1,90,-9,.,66*[inhibitor],7,87,5,100
Cc1cc(C(=O)C(=O)NC(C)C)c(C)n1-c1ccc([N+](=O)[O-])cc1,80*[inhibitor],-3,-11,89,-6,99,-2,100
CCCCOc1cccc(C(=O)NC(=S)Nc2cccc(NC(=O)c3ccccc3Cl)c2)c1,137*,1,-2,105,-2,100,-3,102
CCN(CC(=O)NCc1ccc(Cl)cc1)C(=O)CN1C(=O)NC(CC)(c2ccccc2)C1=O (stereo unspecified),103,2,-4,104,-48,.,.,.
COc1ccccc1NC(=O)CCNC(=O)Cn1ccc2ccccc2c1=O,99,-1,4,96,-11,.,.,.
CCOC(=O)C1CCN(S(=O)(=O)c2ccc(-c3ccccn3)s2)CC1,130*,25,.,129,-27,99,-3,101
COc1ccccc1CNC(=O)COC(=O)C1CCN(S(=O)(=O)c2ccccc2)CC1,.,.,-4,.,.,.,.,.
SMILES,MEKK3 PB1 HTS,MEKK2mut PB1 HTS,dFosB act,MEKK2 WT-MEK5,FID counter,MEKK2wt confirm,MEKK2mut confirm,MEKK3-MEK5 inh
CCN1CCN(Cc2ccc(NC(=O)c3ccc(C)c(NC(=O)c4csc(-c5ccncc5)n4)c3)cc2C(F)(F)F)CC1,101,9,-24,141*,.,172,38,104
CCN1CCN(Cc2ccc(NC(=O)c3cc(NC(=O)c4cc(-c5ccc(OC)cc5)n[nH]4)cc(OC)c3)cc2C(F)(F)F)CC1,125*,167*,-259,167*,.,312*,173*,117
COc1ccc(S(=O)(=O)N2CCCC(C(=O)NCc3ccc4c(c3)OCO4)C2)cc1 (stereo unspecified),100,0,-7,100,-28,.,.,.
CCC(=O)Nc1ccccc1C(=O)OCC(=O)c1cccc2ccccc12,68*[inhibitor],-11,-5,79,-9,99,-9,100
C#CCOCCOCCOCCNc1nc(N2CCN(C(=O)[C@H](CCCCN)n3cc([C@@H](N)CO)nn3)CC2)nc(N2CCN(C(=O)[C@H](Cc3cc4ccccc4[nH]3)n3cc([C@@H](N)CO)nn3)CC2)n1,107,1,.,139*,.,114,8,102
Cc1ccc(Cn2nc3c4cc(F)ccc4n(Cc4ccc(F)cc4)cc-3c2=O)cc1,96,-2,3,99,-6,.,.,.
Cc1nc(NC(=S)NC(=O)COc2ccc(Cl)cc2)ccc1Br,139*,-1,4,104,-4,101,4,102
CCOc1ccc(CCNC(=O)C(C)n2nc(C)n3c(cc4occc43)c2=O)cc1OCC (stereo unspecified),83,-44,-10,69*[inhibitor],-27,101,-2,102
O=C(Nc1ccc(F)cc1)c1cccc(N2C(=O)C3C4CCC(C4)C3C2=O)c1 (stereo unspecified),100,-1,1,97,-14,.,.,.
Cc1c(C(=O)C(=O)N2c3ccc(F)cc3CCC2C)c2ccccc2n1C (stereo unspecified),141*,1,1,108,-13,97,-4,104
Cn1nc(CC(=O)N2CCN(c3ccccc3)CC2)c2ccccc2c1=O,103,6,-8,103,-26,.,.,.
CCCCCCCCCn1ccc(=N)cc1,131*,31,-11,140*,11,112,6,104
CCc1ccc(OCC(=O)N/N=C(\C)c2ccc3c(c2)OCCO3)cc1,131*,0,-8,102,-6,104,-1,103

# Screens as filed in PubChem.
